ELG1 DNA repair: blocks ELG1-dependent DNA repair in HEK293T cells. HEK293T ELG1-luciferase reporter, luminescence, 16 h; DNA damage induced by 5-fluorouridine. Potency, µM (series often up to 46.1 µM), usual class: inhibitors. 330,000 tested, 2.3% active. AID 504467; note: nearly all actives have a fitted effect of over 55% in size
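Step one: seed 2,000 cells per well. Step two: pin-transfer compound or DMSO alongside 5-fluorouridine. Step three: incubate 16 hr, 37 °C, 5% CO2. Step four: add ONE-Glo, wait 30 min, read luminescence.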
MCF10A rerep: inducers of DNA re-replication in MCF 10A breast cells | 350,000 tested, 2.9% active | Potency, µM (highest dose often 46.1 µM), hits mostly activators | MCF 10A DNA re-replication, Hoechst nuclear intensity, 48 h; note: nearly all actives have a fitted effect of over 50% in size
KB-V1 MDR tox: KB-V1 MDR subline cytotoxicity. KB-V1 MDR cells viability, CellTiter-Glo, 72 h. Potency, µM (doses to about 46.1 µM), hits mostly cytotoxic. 400,000 tested, 3.4% active; note: nearly all actives have a fitted effect of over 60% in size
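In this primary screen, KB-V1 cells overexpressing P-gp are incubated with library compounds (lowest to highest concentration) for 72 h at 37 degrees C before a luminescent ATP viability read.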
KB-3-1 tox: kills parental KB-3-1 adenocarcinoma cells; AID 1347075; Potency, µM (series often up to 46.1 µM), hits mostly cytotoxic; 400,000 tested, 1.4% active; KB-3-1 viability, CellTiter-Glo ATP luminescence, 72 h; note: nearly all actives have a fitted effect of over 60% in size
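Screening of KB-3-1 cells (DMEM, 10% FBS, phenol-red free) ran from lowest to highest compound concentration; after 72 h at 37 °C viability was read luminescently and curves fitted.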
SW480 rerep: inducers of DNA re-replication in SW480 colon cancer cells; SW480 DNA re-replication, Hoechst DNA content imaging, 48 h; Potency, µM (highest dose often 46.1 µM), actives largely listed as activators; 340,000 tested, 1.8% active; note: nearly all actives have a fitted effect of over 55% in size
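Image-based DNA-content assay: after two days of treatment, nuclei were labelled with the DNA dye Hoechst and imaged, and hits were compounds raising the count of nuclei showing high fluorescence intensity.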
ELG1 FLuc counter: luciferase inhibition in cell-free luciferin readout for ELG1 hits; 350 tested, 3% active; Potency, µM (doses to about 46.1 µM), most hits filed as inhibitors; shares compounds with ELG1 DNA repair; AID 624247; cell-free firefly luciferase luminescence counter-screen, ViewLux
ELG1 Luc conf: human ELG1 repair inhibition, luciferase-tagged ELG1 confirmation; shares compounds with ELG1 DNA repair; 670 tested, 68% active; Potency, µM (doses to about 46.1 µM), usual class: inhibitors; HEK293T ELG1-luciferase levels, luminescence; cells co-treated with 5-fluorouridine; AID 624248; note: nearly all actives have a fitted effect of over 55% in size
ELG1 MMS Luc: inhibits ELG1-dependent repair under MMS stimulation in HEK293T cells. shares compounds with ELG1 DNA repair. HEK293T luciferase-tagged ELG1 level, MMS stimulated. Potency, µM (doses to about 46.1 µM), most hits filed as inhibitors. 670 tested, 53% active; note: nearly all actives have a fitted effect of over 60% in size
ELG1 5-FU: confirmation of ELG1 repair inhibitors: viability with 5FU; shares compounds with ELG1 DNA repair; cell viability with 5-FU, ELG1-dependent repair; Potency, µM (top dose mostly 46.1 µM), hits mostly cytotoxic; 670 tested, under 10 active; AID 624250;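 note: ELG1-luc HEK293T cells cotreated with 5-fluorouridine at 10 µM final; viability measured 16 h after compound addition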
ELG1 MMS cell: confirmation of ELG1 repair inhibitors: viability with MMS. shares compounds with ELG1 DNA repair. Cell viability with MMS, ELG1-dependent DNA repair. Potency, µM (top dose mostly 46.1 µM), usual class: cytotoxic. 670 tested, 33% active;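 note: ELG1-luc HEK293T cells co-treated with 10 µM MMS; viability read 16 h after compound addition; nearly all actives have a fitted effect of over 60% in size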
ELG1 unstim viab: affects unstimulated cell viability, ELG1 hit counter-screen. Potency, µM (highest dose often 45.9 µM), most hits filed as cytotoxic. 900 tested, 8% active. shares compounds with ELG1 DNA repair. cell viability counter-screen, unstimulated, luminescence;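 note: compound exposure lasted 16 hours before reading; nearly all actives have a fitted effect of over 55% in size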
FLuc biochem: firefly luciferase inhibition counter-screen; shares compounds with ELG1 DNA repair; purified firefly luciferase, luminescence counter-screen; Potency, µM (series often up to 57.5 µM), actives largely listed as inhibitors; 350 tested, 10% active
A number is an active result; . = inactive; ? = inconclusive; / = no result shown. Compounds with a hit are over-represented: about 8.1% of the library has one in this group of screens. Calls come from the whole dose curve; as a rule, active = well fitted curve in the direction sought with a large enough effect; inconclusive = small, poorly fitted or top-dose-only effect, or another doubt; inactive = no such curve, though single readings can be large; an effect the other way counts as inactive or inconclusive.

SMILES	ELG1 DNA repair	MCF10A rerep	KB-V1 MDR tox	KB-3-1 tox	SW480 rerep	ELG1 FLuc counter	ELG1 Luc conf	ELG1 MMS Luc	ELG1 5-FU	ELG1 MMS cell	ELG1 unstim viab	FLuc biochem
O=C(NCC(c1ccc2c(c1)OCO2)N1CCN(c2ccccc2)CC1)C(=O)Nc1ccccc1 (configuration not stated)	/	/	.	.	/	/	/	/	/	/	/	/
CCOC(=O)C1C(C(=O)OC)=C(c2ccc(OC)cc2)c2ccc(OC)cc2N1S(=O)(=O)C(F)(F)F (configuration not stated)	4.1µM	.	.	.	?	/	5.6µM	?	?	.	.	/
Cc1cc(C(=O)Nc2ccc(Br)cn2)sc1C	?	.	.	.	.	/	/	/	/	/	?	/
O=C(Cn1cnc2ccccc21)Nc1ccc(SC(F)F)cc1	2.06µM	.	?	.	.	/	.	1.58µM	.	1.77µM	?	/
CCCn1c2c(c(=N)c3c1CCC3)CCCC2	.	?	?	?	.	/	/	/	/	/	/	/
CC(=C/c1ccccc1)/C=N/n1c(-c2ccncc2)n[nH]c1=S	2.3µM	.	.	.	.	/	2.8µM	?	.	.	.	/
CCOC(=O)N1CCN(C(=O)c2cc(COc3ccc4ncccc4c3)on2)CC1	9.2µM	?	?	?	.	.	19.9µM	5.61µM	.	4.45µM	14.1µM	.
CCOC(=O)N1CCN(C(=O)CSCC(=O)Nc2nc(-c3ccccc3)cs2)CC1	?	.	16µM	.	.	.	/	/	/	/	.	.
CN(C)c1ccc(C(=O)OCC(=O)c2ccc[nH]2)cc1	?	.	.	.	.	/	/	/	/	/	.	/
COc1ccc(CCNc2nc3ccccc3n3cnnc23)cc1OC	?	.	.	.	.	/	/	/	/	/	/	/
COc1ccc(-c2cn3c(C)c(C(=O)N4CCc5ccccc5C4)sc3n2)cc1	?	?	.	?	.	/	/	/	/	/	/	/
Cn1c(=O)c2c(nc(NC(Cc3ccccc3)C(=O)O)n2Cc2ccccc2)n(C)c1=O (configuration not stated)	.	.	.	.	.	.	?	.	.	.	.	.
COc1ccc(-c2cc3cc(F)ccc3cn2)cc1	?	.	.	.	.	/	/	/	/	/	.	/
CCOC(=O)c1cnc(-n2nc(C)cc2C)nc1Nc1ccc(O)cc1	4.1µM	.	?	?	.	/	3.5µM	2.5µM	.	2.8µM	?	/
CCCCc1ccc(NC(=O)c2ccc(N(C)S(C)(=O)=O)cc2)cc1	1.5µM	?	.	.	.	/	?	0.44µM	.	0.63µM	?	/
Cn1c(=O)c2[nH]c(CN(Cc3ccccc3)Cc3ccccc3)nc2n(C)c1=O	4.11µM	.	8.2µM	.	.	/	7.91µM	?	.	?	?	/
Clc1nnc2c3ccccc3ccn12	/	.	.	.	.	/	/	/	/	/	/	/
CN(C)S(=O)(=O)c1ccc(-c2csc(N/N=C/c3ccco3)n2)cc1	?	?	?	?	.	/	/	/	/	/	/	/
COc1cccc(C(=O)N/N=c2\oc3c(OC)cccc3cc2C(=O)NCc2ccccc2)c1	4.11µM	.	?	.	.	/	2.23µM	?	?	.	.	/
COc1cc(OC)c2c(-c3cccc(-c4ccc(C#N)cc4)c3)cc(=O)oc2c1	4.6µM	?	?	.	?	/	?	7.9µM	?	7.1µM	?	/
Cc1ccc(-c2c[n+](Cc3ccc(Cl)cc3)c3n2CCC3)cc1	2.6µM	.	.	?	.	.	?	7.9µM	.	7.9µM	4µM	.
Cc1cc(C)cc(NC(=O)CCc2nc3sc4c(c3c(=O)[nH]2)CCCC4)c1	.	?	?	?	?	.	/	/	/	/	?	.
CCc1cc(=O)oc2c3c(cc(OCC(=O)NCc4cccnc4)c12)OC(C)(C)CC3	3.7µM	.	?	.	.	/	?	.	.	.	?	/
O=C(C[n+]1csc2ccccc21)c1ccc(O)c(O)c1	/	/	.	.	/	/	/	/	/	/	/	/
Cc1ccc(NC(=O)C(C)Sc2nc(-c3ccccc3)c(C#N)c(=O)[nH]2)c(C)c1 (configuration not stated)	/	/	.	.	/	/	/	/	/	/	/	/
SMILES	ELG1 DNA repair	MCF10A rerep	KB-V1 MDR tox	KB-3-1 tox	SW480 rerep	ELG1 FLuc counter	ELG1 Luc conf	ELG1 MMS Luc	ELG1 5-FU	ELG1 MMS cell	ELG1 unstim viab	FLuc biochem
Cc1ccccc1C(=O)Nc1cc(S(=O)(=O)N2CCCCC2)ccc1N1CCN(C)CC1	.	.	?	?	.	/	/	/	/	/	/	/
O=C(CN1CCN(S(=O)(=O)c2ccccc2)CC1)NC(=O)NC1CCCCC1	.	.	.	.	.	/	/	/	/	/	/	/
CC1(C)Cc2nc3nc(SCC(=O)NCCc4ccccc4)n(-c4ccccc4)c(=O)c3cc2CO1	4.6µM	.	?	.	.	/	?	.	?	.	?	/
CCOc1cc(N2CCOCC2)c(OCC)cc1NC(=O)c1nn(CC)c(=O)c2ccccc12	2.3µM	?	3.7µM	?	.	/	2.2µM	14µM	.	?	?	/
Cc1cc2cc3c(cc2nc1SCC(=O)N1CCOCC1)OCO3	.	.	.	.	.	.	/	/	/	/	.	.
CCOc1ccccc1/C=C/c1onc(C)c1S(=O)(=O)N1CCC(C(=O)N2CCCCCC2)CC1	2.9µM	18µM	.	?	.	/	4µM	?	?	.	.	/
CCc1nn(CC(=O)NCc2ccco2)c(=O)c2cc3cc(F)ccc3n12	/	/	.	.	/	/	/	/	/	/	/	/
COc1ccccc1NS(=O)(=O)NC(=O)c1c(C)[nH]c2ccccc12	.	.	.	.	.	/	/	/	/	/	/	/
COc1ccc(C(CNc2ccc(S(=O)(=O)N3CCN(C)CC3)cc2[N+](=O)[O-])N(C)C)cc1 (configuration not stated)	.	.	?	.	.	/	/	/	/	/	/	/
CCCc1cc(=O)[nH]c(SCC(=O)Nc2ccc(Cl)c(S(=O)(=O)N3CCOCC3)c2)n1	.	?	.	.	.	/	/	/	/	/	/	/
COc1ccc([C@@H]2C[C@H]3CN(c4ccccc4)C(=O)[C@]34CCCN24)c(OC)c1OC	?	.	.	.	.	/	/	/	/	/	/	/

Assay outcomes deposited in PubChem by National Center for Advancing Translational Sciences (NCATS).
